Source: the supplement of paper PMC10849652
Of roughly 7,900 targets only a part is listed; those with a hit were picked by preference. About 0.6% of all pairs of compound and target were hits. Values without a mark were called inactive.

Experiments:
Test in all cases: log2 fold change, soluble protein after heating vs DMSO (PISA); higher = thermal stabilisation; K562 cells, 10 uM, 30 min; active = over 0.2 and 3.5 SD of the protein, either way, in both replicates (recomputed)
[1] = compound: C#Cc1cccc(Nc2ncnc3cc(OCCOC)c(OCCOC)cc23)c1 [erlotinib]
Summary of the method: (§1)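 K562 cells at 2×10^6 cells/mL were exposed to 10 μM compound for 30 min, then aliquots were heated for 3 min across 48°C-58°C, pooled, and extracted in PBS containing 0.5% NP-40 at 4°C. The supernatant after 21,000xg for 90 min was taken as soluble protein and measured by TMTpro 16plex LC-MS/MS with channel sums equalised. Thermal stability is reported relative to control samples, with values from duplicates. Fold changes are given on a log2 scale.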

[2] = compound: C/C(=N\NC(=O)C1=CC(=CC=C1)S(=O)(=O)N2CCOCC2)/C3=C(C=CC(=C3)Cl)O
Summary of the method: as §1

[3] = compound: C1=CC(=C(C=C1Cl)C2=NC3=NC=CN=C3C(=N2)NC4=CC=NC=C4)F
Summary of the method: as §1

[4] = compound: C1=CC(=CC=C1C2=NC3=C(N2)C=C(C=C3)C(=O)N)OC4=CC=C(C=C4)Cl
Summary of the method: as §1

[5] = compound: C1=CC2=C(C=CC(=C2)/C=C\3/C(=O)NC(=NCC4=CC=CS4)S3)N=C1
Summary of the method: as §1

[6] = compound: C1=CC2=NC=CN=C2C=C1/C=C/3\C(=O)NC(=O)S3
Summary of the method: as §1

[7] = compound: C1=CC=C(C=C1)C2=NC(=C(N2)C3=CC=NC=C3)C4=CC(=C(C=C4)Cl)O
Summary of the method: as §1

[8] = compound: C1=CC=C2C(=C1)C3=NNC4=CC=CC(=C43)C2=O
Summary of the method: as §1

[9] = compound: C1CCN(C1)C(=O)NC2=CC=CC(=C2)NC3=NC=C(C(=N3)NCCC4=CN=CN4)Br
Summary of the method: as §1

[10] = compound: C1CN(CCC1(CC2=CC=C(C=C2)Cl)N)C3=NC=NC4=C3C=CN4
Summary of the method: as §1

[11] = compound: C1COCCN1CCN2C3=CC=CC=C3N=C2NC(=O)C4=CC(=CC=C4)[N+](=O)[O-] [IRAK-1-4 Inhibitor I]
Summary of the method: as §1

[12] = compound: C=CC(=O)N1CCC[C@@H](n2nc(-c3ccc(Oc4ccccc4)cc3)c3c(N)ncnc32)C1 [ibrutinib]
Summary of the method: as §1

[13] = compound: CC(=O)c1cnc2ccc(-c3cc(Cl)c(O)c(Cl)c3)nc2c1N[C@H]1CC[C@H](CN(C)C)CC1
Summary of the method: as §1

[14] = compound: CC(C)(C)Cn1c(N)nc2ccc(-c3[nH]c(C(C)(C)C)nc3-c3ccc(F)cc3)nc21 [ralimetinib]
Summary of the method: as §1

[15] = compound: CC(C)(O)CC(=O)NCCn1ccc2ncnc(Nc3ccc(Oc4cccc(C(F)(F)F)c4)c(Cl)c3)c21
Summary of the method: as §1

[16] = compound: CC(C)C1=C2N=C(C=C(N2N=C1)NCC3=CC=CC=C3)NCCCCCCN
Summary of the method: as §1

[17] = compound: CC(C)C[C@@H](C=O)NC(=O)[C@H](CC(C)C)NC(=O)[C@H](CC(C)C)NC(=O)OCc1ccccc1
Summary of the method: as §1

[18] = compound: CC(C)N(C[C@H]1O[C@@H](n2cnc3c(N)ncnc32)[C@H](O)[C@@H]1O)[C@H]1C[C@@H](CCc2nc3cc(C(C)(C)C)ccc3[nH]2)C1 [pinometostat]
Summary of the method: as §1

[19] = compound: CC1=C(C(CC(=O)N1)C2=CC=C(C=C2)C(F)(F)F)C(=O)NC3=C(C=C4C(=C3)C=NN4)F
Summary of the method: as §1

[20] = compound: CC1=C(C2=C(C=C1)C(=O)C3=CC=CC=C3N2CCCN)C
Summary of the method: as §1

Sequence of UniProt P23919 (P23919 whole entry, looked up): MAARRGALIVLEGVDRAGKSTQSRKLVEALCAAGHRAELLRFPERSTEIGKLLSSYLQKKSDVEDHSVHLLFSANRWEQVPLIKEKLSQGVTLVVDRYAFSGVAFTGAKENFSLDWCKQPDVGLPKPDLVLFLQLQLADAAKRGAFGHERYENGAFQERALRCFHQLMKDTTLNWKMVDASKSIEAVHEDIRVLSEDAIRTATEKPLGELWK
Sequence of UniProt Q96G46 (Q96G46 whole entry, looked up): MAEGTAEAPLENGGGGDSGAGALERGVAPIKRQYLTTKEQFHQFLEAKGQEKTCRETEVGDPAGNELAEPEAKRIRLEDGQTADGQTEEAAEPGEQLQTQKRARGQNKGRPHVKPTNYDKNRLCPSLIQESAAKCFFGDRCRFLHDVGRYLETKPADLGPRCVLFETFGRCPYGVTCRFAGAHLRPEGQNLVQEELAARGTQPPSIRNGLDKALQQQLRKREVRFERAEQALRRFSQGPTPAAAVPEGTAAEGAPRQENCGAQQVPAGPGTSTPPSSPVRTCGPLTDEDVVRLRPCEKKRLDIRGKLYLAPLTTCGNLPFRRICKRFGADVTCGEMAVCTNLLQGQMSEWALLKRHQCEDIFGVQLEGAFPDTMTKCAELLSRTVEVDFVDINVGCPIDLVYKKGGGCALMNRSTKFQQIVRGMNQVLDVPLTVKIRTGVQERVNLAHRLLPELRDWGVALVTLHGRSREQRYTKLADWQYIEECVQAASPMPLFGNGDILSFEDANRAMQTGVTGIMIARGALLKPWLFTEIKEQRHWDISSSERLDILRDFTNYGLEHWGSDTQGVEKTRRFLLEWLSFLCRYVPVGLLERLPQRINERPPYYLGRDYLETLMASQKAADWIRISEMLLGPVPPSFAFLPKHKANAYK
Sequence of UniProt O60888 (O60888 whole entry, looked up): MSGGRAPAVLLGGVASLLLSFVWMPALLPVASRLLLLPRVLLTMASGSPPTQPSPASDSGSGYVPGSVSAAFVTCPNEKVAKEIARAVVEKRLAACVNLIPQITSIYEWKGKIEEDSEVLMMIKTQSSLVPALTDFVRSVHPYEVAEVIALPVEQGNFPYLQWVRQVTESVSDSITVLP
Sequence of UniProt P34913 (P34913 whole entry, looked up): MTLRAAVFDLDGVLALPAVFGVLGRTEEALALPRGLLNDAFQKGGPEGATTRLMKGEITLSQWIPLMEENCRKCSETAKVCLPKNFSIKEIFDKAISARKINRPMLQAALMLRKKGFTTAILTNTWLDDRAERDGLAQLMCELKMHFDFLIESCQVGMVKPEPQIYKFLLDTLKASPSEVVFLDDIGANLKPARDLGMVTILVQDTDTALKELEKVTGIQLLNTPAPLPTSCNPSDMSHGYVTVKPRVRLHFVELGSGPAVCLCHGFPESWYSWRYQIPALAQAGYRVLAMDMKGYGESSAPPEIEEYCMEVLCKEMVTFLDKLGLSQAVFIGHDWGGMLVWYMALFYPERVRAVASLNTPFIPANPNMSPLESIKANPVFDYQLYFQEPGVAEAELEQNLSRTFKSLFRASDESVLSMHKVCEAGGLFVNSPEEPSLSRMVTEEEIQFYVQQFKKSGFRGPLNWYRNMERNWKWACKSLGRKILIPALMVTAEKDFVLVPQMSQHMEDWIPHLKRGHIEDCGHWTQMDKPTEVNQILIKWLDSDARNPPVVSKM
Sequence of UniProt Q9NRY5 (Q9NRY5 whole entry, looked up): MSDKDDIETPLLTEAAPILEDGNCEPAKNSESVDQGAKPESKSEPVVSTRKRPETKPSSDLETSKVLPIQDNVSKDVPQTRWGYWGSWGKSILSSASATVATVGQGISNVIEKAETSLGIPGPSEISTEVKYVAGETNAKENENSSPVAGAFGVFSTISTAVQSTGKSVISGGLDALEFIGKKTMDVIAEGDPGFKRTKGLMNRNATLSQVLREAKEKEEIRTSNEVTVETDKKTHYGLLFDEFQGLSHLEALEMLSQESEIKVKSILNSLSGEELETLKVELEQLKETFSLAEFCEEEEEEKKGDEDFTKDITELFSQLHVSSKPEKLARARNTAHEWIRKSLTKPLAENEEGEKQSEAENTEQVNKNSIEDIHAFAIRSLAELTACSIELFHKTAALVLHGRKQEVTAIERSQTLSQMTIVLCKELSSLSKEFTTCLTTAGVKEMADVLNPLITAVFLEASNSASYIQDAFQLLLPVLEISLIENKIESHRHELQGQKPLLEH
Sequence of UniProt Q07973 (Q07973 whole entry, looked up): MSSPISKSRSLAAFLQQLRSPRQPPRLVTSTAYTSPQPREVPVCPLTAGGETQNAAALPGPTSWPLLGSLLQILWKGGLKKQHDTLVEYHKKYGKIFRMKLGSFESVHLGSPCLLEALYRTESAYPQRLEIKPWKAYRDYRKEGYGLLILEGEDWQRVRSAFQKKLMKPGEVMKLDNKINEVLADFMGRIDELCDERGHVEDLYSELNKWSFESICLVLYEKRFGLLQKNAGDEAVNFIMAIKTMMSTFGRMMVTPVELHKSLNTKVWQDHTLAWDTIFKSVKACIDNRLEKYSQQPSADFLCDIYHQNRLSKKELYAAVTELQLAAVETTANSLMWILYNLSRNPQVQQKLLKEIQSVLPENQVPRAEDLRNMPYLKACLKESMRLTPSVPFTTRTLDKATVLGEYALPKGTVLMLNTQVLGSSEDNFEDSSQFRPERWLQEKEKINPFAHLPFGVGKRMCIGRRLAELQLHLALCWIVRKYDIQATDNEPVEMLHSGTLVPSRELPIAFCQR
Sequence of UniProt O00148 (O00148 whole entry, looked up): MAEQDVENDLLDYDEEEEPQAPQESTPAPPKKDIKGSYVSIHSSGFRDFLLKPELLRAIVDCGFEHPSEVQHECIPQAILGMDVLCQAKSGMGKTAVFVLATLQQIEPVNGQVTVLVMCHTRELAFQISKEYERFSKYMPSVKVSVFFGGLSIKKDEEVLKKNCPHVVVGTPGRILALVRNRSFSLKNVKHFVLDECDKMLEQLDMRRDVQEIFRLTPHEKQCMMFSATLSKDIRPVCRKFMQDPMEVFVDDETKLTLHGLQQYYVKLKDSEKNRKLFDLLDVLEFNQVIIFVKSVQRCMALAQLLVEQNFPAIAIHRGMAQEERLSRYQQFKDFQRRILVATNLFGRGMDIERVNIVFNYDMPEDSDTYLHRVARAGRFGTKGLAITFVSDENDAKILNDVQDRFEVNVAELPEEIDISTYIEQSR
Sequence of UniProt O00471 (O00471 whole entry, looked up): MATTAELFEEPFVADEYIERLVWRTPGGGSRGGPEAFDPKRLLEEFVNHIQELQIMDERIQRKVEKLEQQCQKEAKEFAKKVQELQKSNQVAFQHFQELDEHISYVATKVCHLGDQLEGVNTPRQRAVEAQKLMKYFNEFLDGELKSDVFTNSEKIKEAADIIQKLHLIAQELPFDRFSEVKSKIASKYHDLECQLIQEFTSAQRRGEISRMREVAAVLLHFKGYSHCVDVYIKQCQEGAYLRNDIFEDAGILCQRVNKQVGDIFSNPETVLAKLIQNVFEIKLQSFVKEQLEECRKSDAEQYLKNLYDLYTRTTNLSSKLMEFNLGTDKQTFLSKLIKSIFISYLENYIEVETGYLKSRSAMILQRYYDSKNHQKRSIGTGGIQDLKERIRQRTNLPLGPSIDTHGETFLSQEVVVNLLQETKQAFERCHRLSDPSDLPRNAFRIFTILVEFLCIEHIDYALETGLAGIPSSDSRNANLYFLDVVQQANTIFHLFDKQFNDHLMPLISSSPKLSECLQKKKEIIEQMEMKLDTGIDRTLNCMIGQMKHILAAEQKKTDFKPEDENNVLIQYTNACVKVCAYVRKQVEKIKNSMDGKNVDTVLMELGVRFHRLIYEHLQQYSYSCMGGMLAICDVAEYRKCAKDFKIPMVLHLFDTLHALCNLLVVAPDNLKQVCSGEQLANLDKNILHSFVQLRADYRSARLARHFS
Sequence of UniProt Q58WW2 (Q58WW2 whole entry, looked up): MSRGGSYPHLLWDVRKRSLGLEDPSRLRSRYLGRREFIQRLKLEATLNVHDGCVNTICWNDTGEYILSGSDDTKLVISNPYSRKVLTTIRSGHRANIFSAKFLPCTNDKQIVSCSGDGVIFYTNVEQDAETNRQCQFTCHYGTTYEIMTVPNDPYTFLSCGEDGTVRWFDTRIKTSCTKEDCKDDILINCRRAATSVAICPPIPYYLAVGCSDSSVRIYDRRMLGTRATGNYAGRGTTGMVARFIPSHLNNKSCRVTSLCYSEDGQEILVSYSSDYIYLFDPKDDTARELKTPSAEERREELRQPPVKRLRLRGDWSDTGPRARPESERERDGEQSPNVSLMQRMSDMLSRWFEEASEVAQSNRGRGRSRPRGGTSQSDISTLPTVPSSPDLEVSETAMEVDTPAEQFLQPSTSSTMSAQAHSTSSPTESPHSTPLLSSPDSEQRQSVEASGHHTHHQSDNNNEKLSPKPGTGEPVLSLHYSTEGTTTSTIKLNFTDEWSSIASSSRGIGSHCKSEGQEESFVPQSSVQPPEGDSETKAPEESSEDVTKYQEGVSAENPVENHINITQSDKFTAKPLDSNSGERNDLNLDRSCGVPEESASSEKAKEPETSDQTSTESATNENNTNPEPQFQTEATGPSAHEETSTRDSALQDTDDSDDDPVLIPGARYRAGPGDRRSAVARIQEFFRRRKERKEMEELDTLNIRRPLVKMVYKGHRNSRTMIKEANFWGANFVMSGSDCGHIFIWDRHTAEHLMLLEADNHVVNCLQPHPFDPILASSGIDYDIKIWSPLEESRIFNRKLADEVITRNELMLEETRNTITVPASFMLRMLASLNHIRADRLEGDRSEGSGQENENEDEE

Target	log2 fold change [1]	log2 fold change [2]	log2 fold change [3]	log2 fold change [4]	log2 fold change [5]	log2 fold change [6]	log2 fold change [7]	log2 fold change [8]	log2 fold change [9]	log2 fold change [10]	log2 fold change [11]	log2 fold change [12]	log2 fold change [13]	log2 fold change [14]	log2 fold change [15]	log2 fold change [16]	log2 fold change [17]	log2 fold change [18]	log2 fold change [19]	log2 fold change [20]
DTYMK (UniProt P23919)	-0.007	0.025	0.013	0.04	-0.027	0.044	-0.017	0.095	0.015	0.016	0.076	-0.003	-0.02	-0.056	-0.178	-0.029	-0.013	0.039	-0.01	0.084
DDX39A (UniProt O00148)	0.038	0.027	0.031	-0.03	-0.026	-0.068	-0.026	-0.059	-0.007	-0.019	-0.034	0.099	-0.224	0.003	-0.142	-0.327 (active)	0.042	0.075	0.092	-0.28
DUS3L (UniProt Q96G46)	-0.073	0.025	0.118	0.059	0.016	0.037	0.042	-0.001	-0.043	0.078	0	0.008	-0.031	0.042	-0.043	0.062	-0.055	-0.022	-0.001	-0.005
FAM114A2 (UniProt Q9NRY5)	-0.001	0.051	0.055	-0.002	0.008	0.067	-0.018	-0.04	-0.002	-0.021	0.038	-0.03	0.013	-0.017	-0.135	-0.201	0.004	0.005	-0.01	-0.059
EXOC5 (UniProt O00471)	0.054	0.092	-0.002	-0.044	0.01	0	-0.006	0.015	0.004	-0.015	-0.062	-0.002	-0.01	0.015	-0.03	-0.344 (active)	0.014	0.078	0	-0.061
CUTA isoform 2 (UniProt O60888)	-0.01	-0.066	0	0.033	0	0.003	0.091	-0.054	-0.1	-0.105	0.074	-0.018	0.085	-0.046	-0.104	0.038	-0.09	-0.009	0.005	0.15
CYP24A1 (UniProt Q07973)	-0.042	-0.796 (active)	–	-0.072	0.015	-0.13	0.091	-0.057	0.179	0.046	-0.162	-0.044	0.187	0.412	–	0.069	0.31	0.276	0.083	-0.089
DCAF6 isoform 3 (UniProt Q58WW2)	0.035	0	0.035	0.014	0.007	0.045	0.008	-0.036	0.042	0.055	0.025	-0.004	-0.018	-0.022	-0.022	0.056	0.023	-0.004	0.015	-0.034
EPHX2 (UniProt P34913)	-0.01	0.213	-0.008	0.2	0.09	-0.004	0.038	-0.032	0.123	-0.001	0.044	0.096	-0.024	-0.026	-0.018	0.285 (active)	0.012	0.144	0.073	-0.006
